Out of some 220,000 compounds screened, about 2,000 (0.91%) were called active. Another 2% or so got no clear call; they are omitted. Only a sample is shown. Measured potencies and affinities stand elsewhere. Unmarked numbers belong to inactive results. Rule as the data show it: inconclusive = inhibition above about 80% without an active follow-up result; inactive = below that; test concentration not stated here.

The assay in a line: M. tuberculosis H37Rv growth inhibitors, H37Rv strain (AID 1626).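 Also: bacteria incubated seven days before Alamar blue readout; 0% = bacteria only wells and 100% = bacteria with antibiotic wells.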 Conditions: hits give high values, concentration not given here.
For the compound `Cc1ccc(Nc2nc(C(=O)N3CCC(C(=O)N4CCN(C)CC4)CC3)cs2)cc1`, the inhibition (as a rule, the relative decrease from the control value, in per cent) was -9.19%.

For `O=C(NCC1CCCO1)c1sc2cc(Cl)ccc2c1Cl` (stereo not given), the inhibition was 10.4%.

Take `CCN1CCN(C(=O)c2nn(-c3ccc(C)cc3)c(=O)c3c2c2ccccc2n3C)CC1`: the inhibition was 1.02%.

For the compound `CC(=O)c1c(C)[nH]c(C(=O)CSc2nnc(-c3ccccc3)n2Cc2ccc3c(c2)OCO3)c1C`, the inhibition was 0.21%.

As for `CN1CCC(N2CCN(c3cccc(C(F)(F)F)c3)CC2)CC1`, the inhibition is -9.94%.

Turning to `S=c1[nH]nc(Cc2ccccc2)n1-c1ccc(Cl)cc1`, the inhibition was -10.8%.

Consider `NNc1nc2ccc(Cl)cc2s1`, for which the inhibition was 52.6%.

For the compound `Cn1c(=O)c2c(nc(N/N=C/c3cccs3)n2Cc2ccccc2)n(C)c1=O`, the inhibition is 3.67%.

For the compound `CCCOC(=O)c1ccc(NC(=O)C(CC)CC)cc1`, the inhibition was 0.89%.

In the case of `CCOC(=O)c1ccc(NC(=O)COc2ccccc2CNC2CCCC2)cc1`, the inhibition was 11.1%.

In the case of `O=c1[nH]c(Nc2ccc(F)cc2)cc2ccccc12`, the inhibition is 3.27%.

For the compound `O=c1[nH]c(Nc2ccccc2)cc2ccccc12`, the inhibition was -8.22%.

In the case of `CCOC(=O)c1ccc(NC(=O)CNC(=O)C2CCCCC2)cc1`, the inhibition is -1.48%.

In the case of `CCOC(=O)c1ccc(NC(=O)C2CCN(S(=O)(=O)CC)CC2)cc1`, the inhibition was 51.8%.

Take `CCOC(=O)c1ccc(NC(=O)COc2ccccc2CNCCO)cc1`: the inhibition was 91.9%.

`CCOC(=O)c1ccc(NC(=O)CCC(=O)OC)cc1`: the inhibition is 72.2%.

In the case of `COc1ccccc1NC(=O)CCC(=O)N/N=C(/C)c1ccc(C)cc1`, the inhibition was 0.52%.

For `O=C(N/N=C/c1ccccn1)C(=O)N1CCCCCC1`, the inhibition is -1.83%.

Take `O=C(CSc1ncccn1)N1CCCc2ccccc21`: the inhibition is -8.67%.

With `CCCCN(C(=O)c1c(C)[nH]c(C(=O)OCC)c1C)c1ccccc1`, the inhibition was -3.19%.

For the compound `COc1ccc(-n2c(=O)c3ccccc3n(CC(=O)c3ccccc3)c2=O)cc1OC`, the inhibition was -3.99%.

`C/C(=N\NC(=O)C1CC1(C)c1ccccc1)c1ccco1` (stereo not given): the inhibition is 5.62%.

`Cn1ncc(C#N)c1NC(=O)c1nn2cccnc2c1Cl`: the inhibition was 6.92%.

In the case of `Cc1ccc(C(=O)OCC(=O)NCC(F)(F)F)cc1C`, the inhibition is 9.6%.

Consider `O=C(CC1C(=O)NCCN1CC1CCCCC1)NCCc1ccc(F)cc1` (stereo not given), for which the inhibition was -4.2%.

On to `CCOC(=O)Cc1ccc(NC(=O)c2ccccc2Br)cc1`, for which the inhibition was 7.37%.

For the compound `COC(=O)Cc1ccc(NC(=O)c2ccc(C(C)(C)C)cc2)cc1`, the inhibition is 6.95%.

As for `CCOC(=O)c1ccc(NC(=O)CN2C(=O)CNC2=O)cc1`, the inhibition is -6.17%.

For `CC(=O)c1cccc(NC(=O)Cc2coc3cc4c(cc23)CCC4)c1`, the inhibition is 6.34%.

`CCOC(=O)c1ccc(NS(C)(=O)=O)cc1`: the inhibition is -0.25%.

Consider `CCOC(=O)c1ccc(NC(=O)CNC(=O)C23CC4CC(CC(C4)C2)C3)cc1`, for which the inhibition is -2.81%.

As for `CCOC(=O)c1ccc(NC(=O)CN2C(=O)CCC2=O)cc1`, the inhibition is -7.66%.

`Cc1ccc(C)c(NC(=O)Cc2coc3cc4c(cc23)CCC4)c1`: the inhibition was 9.72%.

On to `O=S(=O)(Cc1ccccc1)Cc1cnc(Cl)s1`, for which the inhibition is 4.1%.

For the compound `CCCOCCc1nnc(N)s1`, the inhibition is 1.89%.

Take `Cc1cccc(OCCSc2cc(C)nc(N)n2)c1`: the inhibition was 6.69%.

On to `Cc1[nH]c2ccccc2c1/C=C/C(=O)c1ccncc1`, for which the inhibition is 6.67%.

Consider `COc1ccc(/C=C/C(=O)c2ccncc2)c2ccccc12`, for which the inhibition was 76%.

As for `O=C(/C=C/c1ccc2c(c1)OCO2)Nc1cccnc1`, the inhibition was 8.75%.

For `CCCCN(CCNP(=O)(OCC)OCC)CP(=O)(OCC)OCC`, the inhibition was -3.59%.

For `Nc1nc2ccc(O)cc2s1`, the inhibition is -4.72%.

As for `COc1ccc2nc(N)sc2c1`, the inhibition was 42%.

Take `O=C(O)CSC1=NC(=Nc2cccc(Cl)c2)C2(CCCCC2)N1c1ccccc1`: the inhibition is 5.37%.

On to `O=C(NC1CC1)C1=C[C@@H](c2ccccc2)C[C@@H](OCc2ccc(CO)cc2)O1`, for which the inhibition is -10.6%.

As to `COc1ccccc1N1CCN(c2nc3ccccn3c(=O)c2C=O)CC1`, the inhibition was -13.2%.

With `N#Cc1nc(-c2cccs2)oc1NCc1ccccc1`, the inhibition is 6.94%.

Turning to `C=CCNc1oc(-c2cccs2)nc1C#N`, the inhibition was -10.7%.

In the case of `CCOC(=O)C1(Cc2ccccc2)CCN(Cc2ccc(COC)o2)CC1`, the inhibition is 8.15%.

On to `Cc1cccc(NC(=O)CSc2nnc(-c3ccncc3)n2C)c1`, for which the inhibition is -2.48%.

With `COC(=O)c1ccc(N)c(N=CC2=C(O)CC(C)(C)CC2=O)c1`, the inhibition is 99.2%.

In the case of `CCOCCSC1=C(C#N)C(c2cccs2)C(C(C)=O)=C(C)N1` (stereo not given), the inhibition is -2.87%.

`CCSC1=C(C#N)C(c2cccs2)C(C(=O)OC)=C(C)N1` (stereo not given): the inhibition is -5.12%.

Consider `Cc1nc2cc(NC(=O)CCS(=O)(=O)c3ccccc3)ccc2s1`, for which the inhibition was -0.27%.

Regarding `Nc1ncnc(Oc2ccccc2F)c1[N+](=O)[O-]`, the inhibition was 7.09%.

Turning to `Cc1ccccc1Oc1ncnc(N)c1[N+](=O)[O-]`, the inhibition was -1.2%.

On to `COc1ccc(NC(=O)C(=O)NCCN2CCN(C(=O)c3ccco3)CC2)cc1`, for which the inhibition is 4.1%.

`O=C(Cc1cccs1)Nc1ccc(-c2nc3ccccc3[nH]2)cc1`: the inhibition is 1.13%.

As to `O=C(COc1ccccc1)Nc1cccc(-c2nc3cc4ccccc4cc3[nH]2)c1`, the inhibition is 55.3%.

With `O=C(Nc1cccc([N+](=O)[O-])c1)N1CCN(c2ccccc2)CC1`, the inhibition was -7.11%.

Turning to `CC(=O)c1ccc(NC(=O)N2CCN(c3ccc(C)cc3)C(C)C2)cc1` (stereo not given), the inhibition was 0.07%.

As for `Cc1ccc(NC(=S)NCc2ccccc2)cc1S(=O)(=O)N1CCCCC1`, the inhibition is -3.09%.

As for `Cc1cc2c(ncn2Cc2ccccc2)c(N)c1C`, the inhibition was 1.64%.

Consider `CCCn1cnc2c(N)c(C)c(C)cc21`, for which the inhibition was -8.86%.

Turning to `N#C/C(=N\Nc1c(Cl)cccc1Cl)C(=O)NN`, the inhibition was 0.65%.

`O=[N+]([O-])c1cc(/C=N\Nc2nc(-c3ccccc3)cs2)ccc1O`: the inhibition was -2.52%.

On to `O=C(Nc1ccccc1Cl)Nc1ccccc1Cl`, for which the inhibition was -9.3%.

In the case of `O=C(Nc1ccccc1Cl)Oc1ccc(Cl)cc1Cl`, the inhibition is -3.15%.

Consider `Cn1c(NC(=O)C2CC2)cc(=O)n(C)c1=O`, for which the inhibition was 5.07%.

In the case of `CCn1c(/C=C/c2ccccc2)nc2ccccc2c1=O`, the inhibition was 0.15%.

With `O=c1oc(/C=C/c2ccccc2)nc2sc3c(c12)CCC3`, the inhibition was -3.48%.

For the compound `COC(=O)c1cc(OC)c(OC)cc1NC(=O)c1cccnc1`, the inhibition is 4.7%.

`CCCOc1c(Cl)cc(C(=O)NC)cc1OC`: the inhibition is 12%.

In the case of `COC(=O)CC1C(=O)NCCN1C(=O)c1sc2ccccc2c1Cl` (stereo not given), the inhibition is -9.23%.

For the compound `O=C(COC(=O)Cc1ccccc1F)Nc1ccc(Cl)cn1`, the inhibition was -6.09%.

Regarding `COc1ccc(S(=O)(=O)c2cnc3ccc(OC)cc3c2N2CCC3(CC2)OCCO3)cc1`, the inhibition was 9.48%.

For the compound `CCOc1ccc2ncc(S(=O)(=O)c3ccccc3)c(N3CCC4(CC3)OCCO4)c2c1`, the inhibition is -1.36%.

Regarding `Cc1ccc(N2C(=O)[C@@H]3[C@H](C2=O)C2c4ccccc4C=NN2[C@@H]3C(=O)c2ccc(Cl)cc2)cc1` (stereo not given in full), the inhibition was 8.72%.

`Cc1ccc(-n2cc(-c3ccc([N+](=O)[O-])cc3)[nH]c2=S)c(C)c1`: the inhibition was 3.47%.

With `O=C(O)c1ccnc(SCC(=O)c2ccccc2)c1`, the inhibition was -4.56%.

Turning to `Cc1ccc(C(=O)CSc2ccccn2)cc1`, the inhibition was -3.3%.

`CCC(CC)C(=O)Nc1cc([N+](=O)[O-])ccc1Cl`: the inhibition was 5.59%.

As for `O=C(CCCC(=O)OCC(Cl)=C(Cl)Cl)Nc1ccccc1F`, the inhibition was -0.28%.

With `CC(=O)n1cc(-c2ccncc2)c2ccccc21`, the inhibition is 8.31%.

Turning to `CCOC(=O)c1ccccc1Nc1cn(C(C)=O)c2ccccc12`, the inhibition is 3.14%.

As for `O=Cc1[nH]c2ccccc2c1N(C(=O)CCl)c1ccc([N+](=O)[O-])cc1`, the inhibition is -1.28%.

As for `CC(=O)n1cc(Nc2ccc([N+](=O)[O-])cc2)c2ccccc21`, the inhibition is 3.13%.

For the compound `COC(=O)c1cn(C(=O)c2ccc(Cl)cc2)c2ccccc12`, the inhibition was -3.26%.

Regarding `CC(=O)n1cc(Nc2ccccc2C(=O)O)c2ccccc21`, the inhibition was -4.19%.

Turning to `COc1ccccc1N(C(=O)CCl)c1cn(C(C)=O)c2ccccc12`, the inhibition is 42.8%.

`CC(=O)N(c1ccc(Cl)cc1)c1cn(C(C)=O)c2ccccc12`: the inhibition is 11.9%.

In the case of `CC(NC(=O)COC(=O)C1CSC2(C)CCC(=O)N12)C12CC3CC(CC(C3)C1)C2` (stereo not given), the inhibition was -1.31%.

As for `O=C(CN1CCN(Cc2ccccc2)CC1)N/N=C/c1ccccc1F`, the inhibition was -1.58%.

In the case of `Cn1cc(CNCc2cn(C)nc2-c2ccc(C3CCCCC3)cc2)cn1`, the inhibition was 8.48%.

In the case of `COc1ccc(C(=O)c2ccc(Cl)cc2)cc1`, the inhibition is 6.37%.

Turning to `CCOC(=O)C1CCN(S(=O)(=O)c2ccc(-n3cnnn3)c(C)c2)CC1`, the inhibition was -3.24%.

On to `O=C(COC(=O)c1ccc(Cl)nc1)NCc1ccco1`, for which the inhibition is -2.82%.

In the case of `Clc1cccc(Cl)c1Cn1nnc(N2CCCC2)n1`, the inhibition is -4.55%.

`O=C(CCCn1c(SCC(=O)c2ccc(Cl)cc2)nc2ccccc2c1=O)NCc1ccco1`: the inhibition was -0.03%.

As for `Cc1cc(C)c2cc(C)c(SCC(=O)NCc3ccco3)nc2c1`, the inhibition is -6.87%.

For the compound `CCc1ccccc1NC(=S)N1CCNC(=O)C1CC(=O)OC` (stereo not given), the inhibition is 3.01%.

The values above are taken from PubChem BioAssay AID1626 (SRMLSC, 2009).
